Compound activity (PubChem)
Compounds with a hit are over-represented: about 2.8% of the library has one in this group of screens.
PI5P4K alpha inh – inhibitors of human PI5P4K alpha. max response, %. PI5P4Kalpha enzyme, ADP-Glo luminescence, 60 min; stronger effect = lower value. 330,000 compounds, 1.2% hits. P48426. AID 652105; active = max response of -50% or lower; inconclusive = between -30% and -50%; inactive = -30% or higher; note: value at the top dose of about 77 µM; % is set by controls: 0 for no effect and ±100 for the full control effect
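Quantitative HTS of the MLSMR library against PI5P4Kalpha with substrate. ATP added last at 5 microM final; room temperature, 60 minutes. Remaining ATP depleted, ADP converted and read as luminescence.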
Pol kappa inh – inhibitors of human DNA polymerase kappa | purified Pol kappa, fluorescent DNA synthesis assay, 10 min | 400,000 compounds, 0.53% hits | AID 588579 | Potency, µM (doses to about 107 µM), without a hit: at the top dose activity, negative = inhibition, actives largely listed as inhibitors; note: potency is the fitted concentration of half-maximal effect; % is set by controls: 0 for no effect and ±100 for the full control effect
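Pol kappa 10 nM + cpd, 15 min RT; start w/ substrate 50 nM final; fluorescence kinetic read, 0 and 10 min. Neg ctrl: buffer, no enzyme.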
POLI inh – blocks human DNA polymerase iota activity; Q9UNA4; Pol iota fluorescent replication assay, 10 min; Potency, µM (titrated, usually from 115 µM), for inactives: at the highest dose activity, negative = inhibition, usual class: inhibitors; 390,000 compounds, 1% hits; AID 588590; note: potency is the fitted concentration of half-maximal effect
Target sequence (Q9UNA4 whole entry, looked up): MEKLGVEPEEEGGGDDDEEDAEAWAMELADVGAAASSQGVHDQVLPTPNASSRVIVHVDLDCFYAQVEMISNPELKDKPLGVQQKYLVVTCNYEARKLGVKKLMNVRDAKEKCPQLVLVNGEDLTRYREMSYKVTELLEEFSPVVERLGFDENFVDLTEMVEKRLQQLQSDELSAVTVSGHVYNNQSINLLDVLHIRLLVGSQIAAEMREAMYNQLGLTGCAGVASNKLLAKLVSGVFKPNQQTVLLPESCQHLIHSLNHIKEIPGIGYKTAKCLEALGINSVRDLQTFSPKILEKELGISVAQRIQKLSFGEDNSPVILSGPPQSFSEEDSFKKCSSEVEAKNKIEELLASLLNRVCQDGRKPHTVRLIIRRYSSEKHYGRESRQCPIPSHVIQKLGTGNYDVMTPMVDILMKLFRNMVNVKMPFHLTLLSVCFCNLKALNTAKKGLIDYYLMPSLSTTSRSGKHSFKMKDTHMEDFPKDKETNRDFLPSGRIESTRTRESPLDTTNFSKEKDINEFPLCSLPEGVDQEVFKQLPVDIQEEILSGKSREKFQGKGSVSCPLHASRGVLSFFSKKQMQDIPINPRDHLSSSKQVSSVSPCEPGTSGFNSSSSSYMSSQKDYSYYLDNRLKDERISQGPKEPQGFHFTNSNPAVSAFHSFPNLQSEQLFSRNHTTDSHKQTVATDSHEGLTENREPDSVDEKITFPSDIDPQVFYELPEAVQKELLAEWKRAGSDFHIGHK
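Fluorescent replication assay read twice, at 0 min and 10 min after adding 50 nM (final) substrate. Enzyme (10 nM) and compounds were first incubated 15 min at room temperature; enzyme-free buffer wells were negative controls.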
POLB inh – blocks human DNA polymerase beta activity; Potency, µM (top dose mostly 114 µM), without a hit: top-dose activity change, negative = inhibition, hits mostly inhibitors; AID 485314; P06746; 340,000 compounds, 1.3% hits; Pol beta primer extension/strand displacement, fluorescence kinetic; note: potency is the fitted concentration of half-maximal effect; % is set by controls: 0 for no effect and ±100 for the full control effect
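Homogeneous kinetic assay of primer extension and strand displacement by 10 nM Pol beta, preincubated 15 min at room temperature with compound before 50 nM substrate (final) was added. Read at 0 and 10 min; four-parameter Hill fit.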
WRN helicase inh – WRN helicase (human) inhibition; Q14191; WRN helicase unwinding, fluorescent forked duplex, kinetic; Potency, µM (titrated, usually from 114 µM), without a hit: at the top dose activity change, negative = inhibition, hits mostly inhibitors; 360,000 compounds, 0.46% hits; AID 651768; note: potency is the fitted concentration of half-maximal effect; % is set by controls: 0 for no effect and ±100 for the full control effect; nearly all actives have a fitted effect of over 55% in size
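Enzyme (20 nM final) and test compound sit together 15 min at room temperature before substrate addition. Substrate is a single-forked duplex oligonucleotide (100 nM) labelled with fluorophore and quencher, with 2 mM ATP; helicase unwinding raises red fluorescence, read kinetically.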
POLH inh – DNA polymerase eta (human) inhibition | Q9Y253 | recombinant Pol eta, fluorescent DNA replication assay | Potency, µM (top dose mostly 114 µM), inactives show at the top dose activity change, negative = inhibition, usual class: inhibitors | 390,000 compounds, 1.2% hits | AID 588591; note: potency is the fitted concentration of half-maximal effect; % is set by controls: 0 for no effect and ±100 for the full control effect
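Pol eta at 10 nM preincubated with compounds 15 min at room temperature; reaction started with fluorescent substrate (50 nM final) and read kinetically at 0 and 10 min.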
Numbers without * were called inactive; u = inconclusive; x = no result shown; ! = repeats disagree; [ ] = another dose, or the depositor's remark. Unless noted, calls come from the whole dose curve; as a rule, active = well fitted curve in the direction sought with a large enough effect; inconclusive = small, poorly fitted or top-dose-only effect, or another doubt; inactive = no such curve, though single readings can be large; an effect the other way counts as inactive or inconclusive.

SMILES | PI5P4K alpha inh | Pol kappa inh | POLI inh | POLB inh | WRN helicase inh | POLH inh
Cn1c(NC(=O)c2ccc(F)cc2)nc2ccccc21 | -4 | -14% | 89µM* | 5% | -1%[11.6 µM] | -17%
Cc1cc(C)c(S(=O)(=O)NCCSCc2ccco2)c(C)c1 | -19 | u | 22µM* | x | -12%[11.6 µM] | 20µM*
COc1ccccc1N(C)C | x | -9% | -3% | x | x | x
COc1ccc(N/N=C(/C#N)S(=O)(=O)C(C)(C)C)cc1 | 2 | 3% | 19% | 4% | 1% | -23%
Cc1ccc(/C=C/C(=O)NCc2ccco2)o1 | x | x | x | 22µM* | x | x
Cc1cc(O)c(C(=O)/C=C/c2ccc(Cl)cc2)c(=O)o1 | -69* | -13% | 85% | -27% | -20% | -9%
COc1ccccc1NC(=O)C(=O)NCCc1csc(-c2cccc(F)c2)n1 | x | -10%[60.1 µM] | -8% | 5% | x | 10%
COc1cccc(/C=N/Nc2nnc(C)n2N)c1OCc1ccccc1Cl | -6 | -6% | 20µM* | -2%[57.1 µM] | -18% | -7%
O=C(O)c1cccc(N/N=C/c2cn(-c3ccccc3)nc2-c2cccs2)c1 | -18 | -18% | 61% | u | u | 79µM*
O=C(CSC1=Nc2ccccc2C2=NC(CCC(=O)NC3CCCCC3)C(=O)N12)Nc1cccc(Cl)c1 (centres undefined) | x | 11% | 20% | -3% | x | -17%
Cc1c(C(=O)O)cnc2c([N+](=O)[O-])cnn12 | -55* | -33% | 60% | u | 79µM* | u
Cc1ccc2c(c1)c(C)cc(=O)n2CCC(=O)O | x | -6%[60.1 µM] | 3% | 13µM* | -12% | -3%
CC(=O)Nc1ccccc1C(F)(F)F | 0 | -12% | 22% | 3% | 5% | -12%
CCn1nc([N+](=O)[O-])c2c(-c3nc4ccccc4o3)c(N)n(CCCOC)c2c1=O | -8 | 1% | 160% | u | 32µM* | u
CCNc1nc(NCC)n2c(SCC(=O)Nc3cccc(Cl)c3)nnc2n1 | 0 | u | u | x | -15% | 14µM*
O=C(CCc1ccc(O)cc1)c1c(O)cc(O)cc1O[C@H]1OC(CO)C(O)C(O)C1O (some centres undefined) | x | -12%[60.1 µM] | x | x | x | x
CCOC(=O)c1c(-n2c(C)cc(C=O)c2C)sc2c1CCCC2 | x | -12% | 0% | -20% | -5% | -12%
O=C(CN1C(=O)c2ccccc2S1(=O)=O)NCCSCc1ccco1 | x | -25% | 100µM* | 5% | -10%[57.1 µM] | -1%
O=C(COc1ccc2ccccc2c1)N1c2ccccc2Sc2ccccc21 | x | -11% | -17%[58.9 µM] | -26% | -15% | -15%
CCc1ccc(C2C(C#N)=C(N)SC(N)=C2C#N)cc1 | x | -11% | u | -2% | -27% | -12%
Cc1ccc2nc(/C(C#N)=C/c3ccccc3C(=O)O)[nH]c2c1 | -4 | -11% | 104% | 13% | -17% | -8%
O=C(NCCOCCn1c(=O)oc2ccccc21)Nc1cccc(Cl)c1 | x | 7% | 30% | 43% | x | -8%
Cc1ccc(/C=N\NC(=O)Cc2cccn2C)o1 | 0 | -19% | 79µM* | 7% | -7%[57.1 µM] | -13%
CC(C)(C)c1ccc(C(=O)OCC(=O)NCc2ccco2)cc1 | 5 | -9% | 26% | x | 1% | -20%
Cc1cc2nc3ccc(=[N+](C)C)cc-3sc2cc1N | -18 | -32% | 18µM* | 8.9µM* | x | u
SMILES | PI5P4K alpha inh | Pol kappa inh | POLI inh | POLB inh | WRN helicase inh | POLH inh
O=c1cc(-c2ccsc2)oc2cc(-c3ccc4c(c3)OCO4)ccc12 | -9 | -2% | 20% | x | 25µM* | u
O=S(=O)(CS(=O)(=O)c1ccccc1)c1ccccc1 | 0 | 2% | 42% | x | -6% | -12%
COc1ccc(-c2ccc(SCC(=O)Nc3cccc(C(C)=O)c3)nn2)cc1OC | -3 | u | 28µM* | 16µM* | 5% | u
CCCN(CCC)CCCNC(=O)Cn1ncn2c(cc3sc(CC)cc32)c1=O | x | 8% | 13% | -1% | x | -11%
COc1ccc(NC(=O)CSc2nc(-c3ccccc3)nc3cc(=O)[nH]n23)cc1 | x | u | u | 25µM* | x | -15%
CC(=O)Nc1ccc(NC(=O)C(OC(=O)c2ccccc2)C(OC(=O)c2ccccc2)C(=O)O)cc1 (centres undefined) | 1 | -22% | 62% | -22% | -7% | 0%
[N-]=C=C1C(=O)NC(=O)C([n+]2ccc(-c3ccncc3)cc2)C1c1ccccc1C(F)(F)F (centres undefined) | -11 | -12% | 16µM* | -1% | -14% | -25%
COc1ccc2cc3c(N)nn(C(=O)c4ccc(OC)c(OC)c4)c3nc2c1 | x | -7% | -3% | 16µM* | x | u
CC(=O)Nc1nnc(SCc2cc(=O)c3cccc(C)c3[nH]2)s1 | x | 2%[60.1 µM] | 10% | -14% | x | u
CCNc1cc2n(c(=O)n1)CCc1cc(OC)c(OC)cc1-2 | x | -12%[60.1 µM] | 9% | 40% | -13% | -1%
CC(C)CSC1=NSC2=NC(=O)/C(=C\c3ccccc3)C(=N)N12 | -14 | -2% | u | 1% | -16%[11.6 µM] | -28%
CCc1nn(CC(=O)NC(C)C)c(=O)c2cc3cc(F)ccc3n12 | x | 1% | 10% | 29% | x | -17%
C=Cc1ccc(CSc2nc(-c3ccc(Cl)cc3)nc3c2Cc2c(CO)cnc(C)c2O3)cc1 | x | 2% | 4% | 23% | x | -9%
O=C(NCCc1ccc(Cl)cc1)c1cnc2sc(N3CCOCC3)nn2c1=O | x | 3% | -14% | 10% | x | -4%
COc1ccc(NC(=O)C2=C(C)Nc3ncnn3C2c2ccc[nH]2)cc1 (centres undefined) | x | 5%[60.1 µM] | u | 79µM* | x | u
CC(C)CNC(=O)COC(=O)c1c2c(nc3ccccc13)CCC2 | u | -33% | u | 40µM* | -13% | u
Cc1ccc(S(=O)(=O)N2CN(CC3CCCO3)c3nc4ccccc4nc32)c(C)c1 (centres undefined) | 9 | -18% | 71µM* | -8% | -2%[11.6 µM] | -18%
COCCN(C(=O)c1cc(-c2ccco2)nc2ccccc12)c1c(N)n(Cc2ccccc2)c(=O)[nH]c1=O | -84* | u | 18µM* | x | u | 22µM*
CCOc1ccc(N2C(=O)c3cccnc3C2Nc2ccc(Cl)cc2)cc1 (centres undefined) | x | 2% | u | 7% | -3% | -6%
O=C(c1ccc2c3n(nc2c1)-c1ccccc1CO3)N1CCOCC1 | u | 12% | 26% | -14% | 10% | -14%
CC1(C)C(=O)Nc2ccccc2N1C(=O)COC(=O)c1cccnc1Cl | u | -25% | u | x | -16% | 50µM*
